Assay results taken from a collection of fitness landscapes (doi:10.1016/j.celrep.2020.107928).
The full ranking holds about 81,000 sequences; the median of “one-hybrid fitness for binding parS DNA” is about -0.17, and the highest 2% start at about 0.51. The entries come from a sample that favours the highest values as a whole.

B1: Caulobacter ParB omega fusion; a variant is named by its letters at X, in order, B8GW30 (parent)
chain: MESVVVGEPGMSEGRRGLGRGLSALLGEVDAAPAQAPGEQLGGSREAPIEILQRNPDQPRRTFREEDLEDLSNSIREKGVLQPILVRPSPDTAGEYQIVAGERAWRAAQRAGLKTVPIMVRELDDLAVLEIGIIENVQRADLNVLEEALSYKVLMEKFERTQENIAQTIGKSXSHVANXMRLLXLPDEVQSYLVSGELTAXHARAIAAAADPVALAKQIIEGGLSVRETEALARKAPNLSAGKSKGGRPPRVKDTDTQALESDLSSVLGLDVSIDHRGSTGTLTITYATLEQLDDLCNRLTRGI

Variants of: B1
Assay: one-hybrid fitness for binding parS DNA (scaled: cognate 1, non-cognate 0); higher = stronger binding
Conditions: with parS DNA site
Summary of the method: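 The reporter was HIS3, with the binding site 19 bp from the promoter, in E. coli USO used for bacterial one-hybrid selection of Caulobacter ParB libraries with four specificity codons randomised. Growth was on M9 lacking histidine, with 0.1 mM IPTG and 5 mM 3-AT, for 48 hours at 37°C. Illumina sequencing covered plasmids before and after selection; three replicate libraries were pooled and variants with under 10 reads dropped. A fitness score is the log change in variant-to-wild-type read ratio, rescaled to the cognate and non-cognate references.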

Variant	one-hybrid fitness for binding parS DNA
PNCQ	≤ 0.2
QNHC	≤ 0.2
RNEA	0.253
CLSL	≤ 0.2
SSKF	≤ 0.2
VNMC	≤ 0.2
RMAC	0.994
RMFR	≤ 0.2
RMAF	0.253
RMFN	0.459
RMFC	0.966
RMAK	≤ 0.2
MTRT	≤ 0.2
LSYV	≤ 0.2
LACS	≤ 0.2
RKDD	≤ 0.2
RKNS	0.766
RKNH	≤ 0.2
RKNN	0.327
RKDP	≤ 0.2
RKDS	0.886
QQTE	≤ 0.2
TVLW	≤ 0.2
QYWT	≤ 0.2

Variant	one-hybrid fitness for binding parS DNA
AHYS	≤ 0.2
RWAP	≤ 0.2
RWAH	≤ 0.2
RWFR	≤ 0.2
RWAC	0.721
RWFC	0.6
RWFM	≤ 0.2
HYMG	≤ 0.2
CCLT	≤ 0.2
HCNG	≤ 0.2
RVFR	≤ 0.2
RVFF	0.303
RVFC	0.972
RVAP	≤ 0.2
RVAD	≤ 0.2
RVAC	0.982
YKSS	≤ 0.2
DLKY	≤ 0.2
KPVK	≤ 0.2
RTDF	≤ 0.2
RTRF	0.627
RSKF	0.35
RTYF	0.259
RTKF	0.734

Variant	one-hybrid fitness for binding parS DNA
RPKF	≤ 0.2
RCKF	0.541
RTVF	≤ 0.2
RWHR	≤ 0.2
RPGM	≤ 0.2
VKLS	≤ 0.2
EMNC	≤ 0.2
QAGG	≤ 0.2
VSVK	≤ 0.2
LNGG	≤ 0.2
RVPS	0.812
RVID	≤ 0.2
RVPP	≤ 0.2
RVIS	0.981
RVIP	≤ 0.2
RVPD	≤ 0.2
PTIM	≤ 0.2
CNLM	≤ 0.2
LLRY	≤ 0.2
EDTE	≤ 0.2
RSYF	0.233
RDNG	≤ 0.2
RSYG	0.991
RCNG	0.966

Variant	one-hybrid fitness for binding parS DNA
RPNG	≤ 0.2
RSDF	≤ 0.2
RSNG	1
RSYR	≤ 0.2
REDG	≤ 0.2
RSNK	≤ 0.2
RENG	0.302
RSDG	0.84
YWPS	≤ 0.2
CLAE	≤ 0.2
SEHQ	0.354
DVPP	≤ 0.2
PLMI	≤ 0.2
HVLG	≤ 0.2
AYDG	≤ 0.2
RCDG	0.959
RPDG	≤ 0.2
RDDG	≤ 0.2
EYDG	≤ 0.2
SQTL	≤ 0.2
RSIC	0.718
RKIF	≤ 0.2
RCIC	0.906
RPIC	≤ 0.2

Variant	one-hybrid fitness for binding parS DNA
RSIN	0.269
RAIC	0.782
RKIC	0.811
RDIC	≤ 0.2
RAIM	0.209
RKPC	0.488
RAPC	0.485
RSIH	≤ 0.2
ARLT	≤ 0.2
THAD	≤ 0.2
PYVA	≤ 0.2
HQCG	≤ 0.2
HLKN	≤ 0.2
RHIN	≤ 0.2
RHPC	0.367
RHIC	0.651
RNVR	≤ 0.2
RNKC	0.917
RNVF	≤ 0.2
RNVC	0.599
RNKP	≤ 0.2
RNKD	≤ 0.2
IKLC	≤ 0.2
LQAE	≤ 0.2

Variant	one-hybrid fitness for binding parS DNA
IYHY	≤ 0.2
VEVT	≤ 0.2
NPKT	≤ 0.2
ITLC	≤ 0.2
ARFV	≤ 0.2
RIKK	≤ 0.2
RIKG	0.959
RIVG	0.946
RIVF	0.378
RIVR	≤ 0.2
RIKN	0.451
HGLV	≤ 0.2
DGHT	≤ 0.2
QIRE	≤ 0.2
RTIC	0.912
RTIY	0.418
RTIM	0.279
RTPF	≤ 0.2
RTPC	0.625
QSQK	≤ 0.2
CSYS	≤ 0.2
TQQS	≤ 0.2
RYDY	0.422
RYNN	0.364

Variant	one-hybrid fitness for binding parS DNA
RYNP	≤ 0.2
RYNC	0.86
RYDC	0.949
RYDQ	0.223
PYET	≤ 0.2
QEHT	≤ 0.2
KIRI	≤ 0.2
THLT	≤ 0.2
CDLR	≤ 0.2
RIDA	0.55
NINA	≤ 0.2
RINA	0.596
GNPS	≤ 0.2
RCND	≤ 0.2
VLGC	≤ 0.2
NLPL	≤ 0.2
PQIT	≤ 0.2
SCSQ	≤ 0.2
QQAG	≤ 0.2
RKPP	≤ 0.2
RKIG	0.855
RKPG	0.552
RKPD	≤ 0.2
RKIN	0.322

Variant	one-hybrid fitness for binding parS DNA
RKIH	≤ 0.2
MVDG	≤ 0.2
KIKY	≤ 0.2
NDWV	≤ 0.2
VADQ	≤ 0.2
INHN	≤ 0.2
RTKW	0.668
RTVW	0.218
RTYW	0.262
RPKW	≤ 0.2
RTRW	0.542
RTDW	≤ 0.2
NNGS	≤ 0.2
PVIL	≤ 0.2
PSIS	≤ 0.2
TSQY	≤ 0.2
PQCN	≤ 0.2
RTDD	≤ 0.2
RTNG	0.968
RTNF	0.403
RTDP	≤ 0.2
RTNH	≤ 0.2
RTDG	0.935
MGVN	≤ 0.2

Variant	one-hybrid fitness for binding parS DNA
DGDV	≤ 0.2
WCVR	≤ 0.2
CTRY	≤ 0.2
YMTL	≤ 0.2
CALA	≤ 0.2
RNSH	≤ 0.2
RNLG	0.831
RNGG	0.841
RNLQ	≤ 0.2
RNGH	≤ 0.2
RNSG	0.921
RNWG	0.651
RNWQ	≤ 0.2
RNSD	≤ 0.2
RNWM	≤ 0.2
RNLY	0.303
RNGN	0.242
DCGR	≤ 0.2
MWMK	≤ 0.2
TMVR	≤ 0.2
TWPL	≤ 0.2
YNCT	≤ 0.2
YGAI	≤ 0.2
AARF	≤ 0.2

Variant	one-hybrid fitness for binding parS DNA
ITIY	≤ 0.2
RNCF	≤ 0.2
RNHG	0.866
RNCH	≤ 0.2
RNQQ	≤ 0.2
RNHM	≤ 0.2
RNCG	0.771
RNQF	≤ 0.2
RNYG	0.789
RNHK	≤ 0.2
RNQG	0.882
RNYP	≤ 0.2
RNYR	≤ 0.2
GTAW	≤ 0.2
LGVR	≤ 0.2
PMST	≤ 0.2
LAKV	≤ 0.2
PYNM	≤ 0.2
TKAL	≤ 0.2
PHQS	≤ 0.2
QTGN	≤ 0.2
NQIG	≤ 0.2
LHGR	≤ 0.2
WVYT	≤ 0.2

Variant	one-hybrid fitness for binding parS DNA
VPRP	≤ 0.2
RNRK	≤ 0.2
RNRY	0.503
RNRG	0.94
FALT	≤ 0.2
KIQT	≤ 0.2
TSHI	≤ 0.2
RVVC	0.914
RVVQ	≤ 0.2
RVVR	≤ 0.2
RVKC	0.813
RVKR	≤ 0.2
RVKF	0.355
DKVG	≤ 0.2
QKKI	≤ 0.2
HVMR	≤ 0.2
RAEN	0.337
RAES	0.948
RLEH	0.228
RLEP	≤ 0.2
RFEN	0.342
RAED	≤ 0.2
RPES	≤ 0.2
RCEP	≤ 0.2

Variant	one-hybrid fitness for binding parS DNA
RCES	1.02
RFES	0.881
RLES	1
RFEP	≤ 0.2
SMRL	≤ 0.2
HSNG	≤ 0.2
IHDA	≤ 0.2
GPGK	≤ 0.2
LPNM	≤ 0.2
LTRT	≤ 0.2
GAAR	≤ 0.2
NIPL	≤ 0.2
RGES	0.554
RSES	0.902
RSEH	≤ 0.2
RREN	0.3
RHES	0.962
RGEN	≤ 0.2
RSEP	≤ 0.2
RGED	≤ 0.2
RHEN	0.369
RHED	≤ 0.2
RRES	0.752
RRED	≤ 0.2

Variant	one-hybrid fitness for binding parS DNA
TVWR	≤ 0.2
ANGP	≤ 0.2
NLAR	≤ 0.2
SREP	≤ 0.2
GNAS	≤ 0.2
RIEP	≤ 0.2
RTEH	0.208
RIEN	0.279
RMED	≤ 0.2
RTED	≤ 0.2
RKEN	0.351
RIES	0.93
RKEP	≤ 0.2
RMEP	≤ 0.2
RTES	0.985
RKES	0.899
RMES	0.956
SVCD	≤ 0.2
